Assay outcomes as filed in PubChem.
Shown are actives, neighbours in structure and some others; about 1.5% of the full set was active somewhere.
Mtb MbtI inh – blocks the Mycobacterium tuberculosis siderophore enzyme MbtI | P9WFX0 | purified MbtI enzyme, fluorescence intensity read-out | inhibition, % (concentration not given with the values) | 100,000 compounds, 0.89% hits | AID 493033; in the data active means inhibition mostly above about 56%, no sharp cut-off; inactive means mostly below about 77%
Target sequence (P9WFX0 whole entry, looked up): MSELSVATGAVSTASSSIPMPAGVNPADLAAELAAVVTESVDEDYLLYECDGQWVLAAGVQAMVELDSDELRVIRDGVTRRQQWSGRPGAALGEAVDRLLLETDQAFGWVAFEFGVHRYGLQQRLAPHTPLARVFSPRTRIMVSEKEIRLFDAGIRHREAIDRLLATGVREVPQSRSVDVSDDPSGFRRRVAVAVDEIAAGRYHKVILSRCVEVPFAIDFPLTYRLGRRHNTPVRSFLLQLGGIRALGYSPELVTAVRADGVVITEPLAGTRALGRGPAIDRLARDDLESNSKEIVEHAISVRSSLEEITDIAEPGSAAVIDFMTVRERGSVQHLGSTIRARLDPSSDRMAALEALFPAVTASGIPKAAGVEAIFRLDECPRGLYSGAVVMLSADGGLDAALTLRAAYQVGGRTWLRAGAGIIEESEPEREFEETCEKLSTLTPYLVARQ
AID504770 – E. coli YBA685 growth inhibition, screen for V. cholerae RctB inhibitors; E. coli YBA685 rctB-dependent plasmid, OD600 growth, 3 h; hits give low values; z-score (concentration not given with the values); 130,000 compounds, 0.27% hits; in the data active means z-score below about -2, passing the limit was not always enough
Mtb MenB inh – inhibitors of Mycobacterium tuberculosis MenB enzyme. AID 540299. 100,000 compounds, 0.43% hits. MenB enzyme assay, absorbance read-out. P9WNP5. inhibition, % (concentration not given with the values); in the data active means inhibition above about 21%, passing the limit was not always enough
Polio RdRp inh – poliovirus RNA polymerase inhibition | P03300 | poliovirus polymerase elongation, fluorescence polarization; hits give low values | % elongation, % (compound at 16.7 µg/mL) | 150,000 compounds, 0.66% hits; in the data active means % elongation below about 90%
The depositor's hits bear a star; nt = not tested or not shown.

SMILES	Mtb MbtI inh	AID504770	Mtb MenB inh	Polio RdRp inh
COc1ccc2c(c1)CCc1sc(/N=C/c3ccc(C)cc3)nc1-2	17.5	1.15	-17.3	101.0
CN(C(=O)c1ccco1)c1ccccc1C(=O)NCCc1ccccc1	2.8	2.5	-42.9	105.0
Cc1cc(C)c2c(N)c(C3=NC(C)(C)Cc4ccccc43)sc2n1	nt	-0.65	-12.1	107.0
Cc1ccc(NC(=O)CSC(=N)N)cc1	12.3	-1.6	1.0	102.0
CC(C)(C)/C(O)=C/c1nc2ccccc2oc1=O	-1.6	-0.5	64.0*	97.0
CC(C)c1ccc(C2C(C#N)=C(N)SC(N)=C2C#N)cc1	nt	0.05	-30.9	45.0
[N-]=C=C1C(=O)N(CCc2ccccc2)C(=O)[C@H]([n+]2ccccc2)[C@H]1c1ccc(Cl)cc1	nt	0.5	-1.3	69.0*
O=C(O)C1CC(c2ccc(F)cc2)=NO1 (stereo not given)	nt	-0.65	14.7	84.0*
O=C(N[C@@H](Cc1ccccc1)C(=O)OCc1ccccc1)c1ccco1	-7.5	0.2	-10.6	80.0*
CCN1CSC(=S)N(CC)C1	-5.7	-2.5*	-17.4	101.0
COc1ccc(CCNC2=CC(=O)OC23CCCCC3)cc1OC	nt	1.75	3.1	72.0*
Cc1nc2ccc(N=Cc3ccc(Br)cc3)cc2s1	-1.4	-2.35*	-11.6	105.0
CCC(=O)Nc1nc2ccc(C)cc2s1	nt	-0.55	-10.6	102.0
CCOC(=O)Cn1cnc2sc(C(=O)OCC)c(C)c2c1=O	15.5	-0.7	47.7*	102.0
Nc1n[nH]c2cc(=O)[nH]c(O)c12	5.4	1.5	-44.1	5.0*
CCCn1c(SCC(=O)c2cccs2)n[nH]c1=O	64.2*	0.2	-15.3	nt
COCCCn1c(=O)c2ccccc2n(CC(N)=O)c1=O	58.3	-0.5	27.8*	101.0
CC1CC(NC2=NCCS2)CC(C)(C)C1 (stereo not given)	nt	1.25	nt	nt
CN(Cc1ccccc1)S(=O)(=O)c1ccc(N2CCCCS2(=O)=O)cc1	-18.5	-0.3	-16.1	99.0
N#CSc1ccc(N)cc1	6.2	-1.5	nt	99.0
CCc1c(C)sc(NC(=O)c2cc(-c3ccccc3)on2)c1C#N	nt	3.6	-11.4	83.0*
Cc1cccc(N=C2NN=C(c3cc(C)n(C)c3C)CS2)c1C	2.2	-1.7	-24.1	106.0
O=C1CCCCCN1Cc1n[nH]c(=S)o1	73.9*	-0.5	-28.1	82.0*
COC(=O)c1nn(-c2ccc(OC)cc2)c(=O)c2c(N)sc(C)c12	77.1*	1.05	-54.6	83.0*
Fc1ccc(-c2nnc(Cl)c3ccccc23)cc1F	0.6	1.4	nt	100.0
SMILES	Mtb MbtI inh	AID504770	Mtb MenB inh	Polio RdRp inh
COc1ccc(CNC(=O)CSC(C)(C)C)cc1OC	-9.8	-4.55*	-12.6	100.0
CN(C)C(=O)CSCc1c(Cl)cccc1Cl	4.0	0.4	-8.7	34.0*
O=C(NNc1nc2c(F)cccc2s1)c1nc2ccccc2s1	-5.5	0.45	-29.3	95.0
O=C(NC1(O)C(=O)c2ccccc2C1=O)c1ccc(C(F)(F)F)cc1	-1.9	-0.35	0.8	9.0*
O=C1c2c(O)ccc(O)c2C(=O)c2c(NCCNCCO)ccc(NCCNCCO)c21	-7.5	1.45	0.3	-53.0*
Cc1nc2c(ccc3ccsc32)s1	20.9	-0.9	-38.1	100.0
COc1cc(C(=O)Nc2c3c(nn2-c2ccc(F)cc2)CS(=O)(=O)C3)cc(OC)c1OC	6.0	-3.15*	-17.4	103.0
O=C(CSc1ccccc1Cl)c1ccco1	15.6	0.15	nt	102.0
C=CCN1C(=O)/C(=C\c2ccc(O)c(Br)c2)C(=O)NC1=S	13.9	-0.25	-47.7	100.0
O=C(Cn1cnc2ccccc21)NC1CCCC1	4.8	1.1	32.7*	101.0
COC(=O)c1cc(N2C(=O)C3C4C=CC(C)(O4)C3C2=O)ccc1Cl (stereo not given)	81.2*	-0.55	-6.8	104.0
O=C(Oc1ccc(Br)cc1F)C1CC(=O)N(c2ccc3c(c2)OCCO3)C1 (stereo not given)	1.9	-0.9	-33.1	87.0*
O=C1c2ccccc2-c2onc3c(Cl)ccc1c23	0.6	1.75	-25.8	100.0
COCCN(Cc1ccccc1)C(=O)c1ccc2c(c1)NC(=O)CS2	62.9*	0.1	-47.5	93.0
Cc1cc(=O)[nH]c(SCc2cn3ccccc3n2)n1	nt	-1.35	nt	nt
COc1ccc(C=C2C(=O)NC(=S)NC2=O)cc1	96.9*	-1	-36.3	104.0
CCN(CC)S(=O)(=O)c1ccc(C(=O)NNc2nc3c(OC)ccc(OC)c3s2)cc1	11.7	-0.8	-89.1	98.0
O=C(/C=C/c1ccccc1)Nc1ccc2c(c1)OCO2	-17.8	-0.65	-28.9	107.0
CCCn1c(SCC(=O)NCCc2ccccc2)nc2c(oc3ccccc32)c1=O	-13.8	-0.6	-7.2	101.0
CC(C)C(=O)NCCc1c[nH]c2ccccc12	-23.8	-0.5	-9.4	101.0
Cc1cccc2cc(CN(CCO)S(=O)(=O)c3ccc(Cl)cc3)c(=O)[nH]c12	-59.9	-0.75	-7.8	104.0
CCN(CC)c1ccc(C(=O)c2ccc(N(CC)CC)cc2)cc1	34.4	0.55	-56.7	99.0
CCOc1ccc(CCNC(=O)Nc2cn(C)c(=O)c3ccccc23)cc1OCC	-7.2	-0.15	-12.2	101.0
O=C1CSCC(=O)N1c1ccc(Cl)cc1	4.0	-0.7	11.4	93.0
Cc1cc(C)n(C(=O)c2ccoc2C)n1	-0.8	-0.55	36.0*	100.0
SMILES	Mtb MbtI inh	AID504770	Mtb MenB inh	Polio RdRp inh
Cc1ccc(CC(C#N)Sc2nnc3n2CCCCC3)cc1 (stereo not given)	-6.2	-0.65	4.3	101.0
O=C(O)Cn1cc(C=C2C(=O)NC(=S)NC2=O)c2ccccc21	100.2*	0	-55.2	102.0
COc1ccccc1NC(=O)N1CCCSc2ccccc21	5.9	-0.5	-30.9	nt
Cc1ccc(-c2csc3nnc(SCC(N)=O)n23)cc1	4.0	1.1	37.2*	102.0
Cc1ccc(S(=O)(=O)N=C2C=CC(=NS(=O)(=O)N(C)C)C=C2)cc1	96.6	-1.35	-19.4	104.0
CC(=O)OC1CC(C(=O)O)N(S(=O)(=O)c2ccc(F)cc2)C1 (stereo not given)	3.1	1.4	-19.5	98.0
CCOC(=O)c1nnn(-c2nonc2-n2cccc2)c1C	-12.0	-0.85	-16.2	101.0
O=C1C2CCCC2=NN1c1ccccc1 (stereo not given)	58.8*	0.6	-12.5	106.0
O=C(Cc1ccccc1)Nc1sc2c(c1C(=O)Nc1ccccc1)CCCCC2	nt	nt	nt	100.0
COc1ccc(CN(Cc2nc3ccccc3c(=O)[nH]2)C(=O)NCc2ccccc2)cc1	5.5	-3.55*	-41.1	105.0
O/N=C1/CCCc2nn(-c3ccccc3)nc21	nt	0.15	17.8	62.0*
COc1ccc(NC(=O)CSc2nnc(N)s2)cc1	nt	nt	nt	108.0
Cc1cc(C)c(C(=O)O)c(=O)[nH]1	11.8	0.6	-6.9	106.0
CCn1c2ccccc2c2nc(C)sc21	nt	-0.55	-2.3	107.0
CCO/C=C1/C(=O)N(Cc2ccc(OC)cc2)C(=O)c2ccccc21	-7.0	1.1	24.1	36.0*
O=C(CS(=O)(=O)Cc1ccccc1)Nc1ccccn1	7.4	-0.1	36.3*	101.0
CCc1c(CN2CCN(c3cccc(C)c3C)CC2)csc1C	nt	nt	nt	56.0*
Cc1ccc(S(=O)(=O)N2CCN(C(=O)C3C4C=CC(C4)C3C(=O)O)CC2)cc1C (stereo not given)	-16.1	-0.85	0.1	97.0
